Test results reported in the supplement of paper PMC11417369.
± gives the standard deviation of the averaged measurements. The full ranking holds about 25,000 sequences; the median of “ln(normalized median fluorescence intensity)” is about 10, and the highest 2% start at about 12. The list comes from a sample in which the highest values are over-represented; it also holds similar and randomly drawn sequences.

What follows are sequences tested on PfAP2-G AP2 domain (GST-tagged) (assay: gcPBM binding intensity (ln(normalized median fluorescence intensity)); higher = stronger DNA binding).
Method in brief: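 GST-tagged P. falciparum DNA-binding domains produced in E. coli were incubated for 1 h on an Agilent 4 × 180k array of primer-extended double-stranded 36-bp intergenic genomic probes with negative controls. Binding intensity is the highest Masliner-normalised natural-log median intensity across replicate spots of either probe orientation, with bound protein detected by Alexa488 anti-GST antibody at 488 nm.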
In the case of “TCATATTTCCATAGGAGTACATAAAAAAAATAATAT [XGTACX_site7601]”, the “gcPBM binding intensity (ln)” value is reported as 11.7 ± 1.2.
“CATTATTATTAACATACACACGTGTTATATACCCCC [CACACA_site9365]” was tested, and the “gcPBM binding intensity (ln)” value was 11 ± 0.61.
“AAGGCATACAATACCTGTACGCAACCTTAAAAAGAA [XGTACX_site6070]” was tested, and the “gcPBM binding intensity (ln)” value was 11.5 ± 0.91.
For “CATACACCCAGACACACACACATATATATATATATA [CACACA_site634]”, the “gcPBM binding intensity (ln)” value was 10.3 ± 0.39.
In the case of “AAAAATATAATATAATGTACACAAAAAAAAAAAATC [XGTACX_site1427]”, the “gcPBM binding intensity (ln)” value is reported as 11.4 ± 0.71.
“AAGGTATAGAAACACACACACGTGAATATAGTTTAA [CACACA_site5109]” was tested, and the “gcPBM binding intensity (ln)” value was 10.01 ± 0.028.
With “AATACAATAAAAAAAAGTACACATGTATAAAAAATT [XGTACX_site8270]” the “gcPBM binding intensity (ln)” value was 11.6 ± 0.8.
For “TATAAAAATAAAAAAAGTACACATAAAAATATATAT [XGTACX_site5189]”, the “gcPBM binding intensity (ln)” value was 11.5 ± 0.78.
For “AGTATGTAAATGTGCCATATATATATTAAATACATA [CACACA_negctrl_site14]”, the “gcPBM binding intensity (ln)” value was 10.1 ± 0.23.
In the case of “ATTTCTAGTTTAAGATGTACTTTAATAAAAATTATT [XGTACX_site4820]”, the “gcPBM binding intensity (ln)” value is reported as 11 ± 0.77.
In the case of “TTACCTCTTTGAAATATACACACTAAACATATCAAC [CACACA_site2455]”, the “gcPBM binding intensity (ln)” value is reported as 10.1 ± 0.13.
“CAGGGCAGGGGGAAGGGTACACATAAAAGAAAATAA [XGTACX_site172]” was tested, and the “gcPBM binding intensity (ln)” value was 11.7 ± 1.1.
For “ATATTTTTTTTTTCGTGTACGCATAAATATATCTAA [XGTACX_site3360]”, the “gcPBM binding intensity (ln)” value was 11.6 ± 0.95.
With “CATTTAAAATTTGTTTGTACATATATATATATATAT [XGTACX_site6729]” the “gcPBM binding intensity (ln)” value was 11 ± 0.66.
“AATGTTTATTTTGTTTGTACATAAAATGAATAAAAT [XGTACX_site1456]” was tested, and the “gcPBM binding intensity (ln)” value was 11.1 ± 0.77.
With “TGAAATTTTTATACATGTACAAAATTAAATATAACA [XGTACX_site7324]” the “gcPBM binding intensity (ln)” value was 10.8 ± 0.49.
In the case of “AACAAATACGGACACACACACACACTAGAAAAAAAA [CACACA_site4442]”, the “gcPBM binding intensity (ln)” value is reported as 11.4 ± 0.86.
For “TATATATAAGAAAAAAGTACAGATATATATATATTC [XGTACX_site4788]”, the “gcPBM binding intensity (ln)” value was 11.6 ± 1.1.
“ATATAATATATATGGTGTACATTTTTTAGTGCTATT [XGTACX_site1662]” was tested, and the “gcPBM binding intensity (ln)” value was 11.4 ± 0.76.
For “ATATAATAAACGTGTACACAATTAAATTATTATATA [CACACA_site5017]”, the “gcPBM binding intensity (ln)” value was 11.7 ± 1.1.
In the case of “TTATATTTTTTAATTACACACAATTTTTATAAATAT [CACACA_site4148]”, the “gcPBM binding intensity (ln)” value is reported as 9.985 ± 0.021.
For “TTAGTAGTATTATGTAGTACATAATTATCATATCAT [XGTACX_site817]”, the “gcPBM binding intensity (ln)” value was 11.6 ± 1.1.
In the case of “CGCATACACGGACACACACACACATATATATATATA [CACACA_site4520]”, the “gcPBM binding intensity (ln)” value is reported as 11.3 ± 0.7.
For “TATATCATCATGTATGTACACACATACATATATTAT [CACACA_site8387]”, the “gcPBM binding intensity (ln)” value was 11.2 ± 0.72.
With “AATAAATTAATAAGGTGTACATAAATAATTTATATA [XGTACX_site8278]” the “gcPBM binding intensity (ln)” value was 11.5 ± 0.94.
For “TACATTGTATACATATGTACACATATATATATATAT [XGTACX_site6174]”, the “gcPBM binding intensity (ln)” value was 11.5 ± 0.71.
With “AATTAATAAAAAAGGTGTACAGTAAATGCAATAATC [XGTACX_site7956]” the “gcPBM binding intensity (ln)” value was 11.7 ± 0.99.
For “ATATGAAAGGTGTACACACGCACACCCAAAAAAATA [CACACA_site2911]”, the “gcPBM binding intensity (ln)” value was 11.7 ± 0.95.
In the case of “TTTTTTATGAGGTGGTGTACTTTTTTTTTTTTCTTT [XGTACX_site8550]”, the “gcPBM binding intensity (ln)” value is reported as 11.7 ± 0.97.
With “TTTTATTTATATTATACACACAAGGAAAAAAAAAAA [CACACA_site7690]” the “gcPBM binding intensity (ln)” value was 10.2 ± 0.26.
With “AAATTAATAAATATTTTTATAAATTATAATATTAAT [GTGCAC_negctrl_site533]” the “gcPBM binding intensity (ln)” value was 9.37 ± 0.16.
With “ATTATATATATCAGGTGTACGTAAAAAAAATGGACG [XGTACX_site1028]” the “gcPBM binding intensity (ln)” value was 11.9 ± 0.81.
“TGCAATATATCAAAGTGTACATGCAATAAAAAAAAA [XGTACX_site652]” was tested, and the “gcPBM binding intensity (ln)” value was 11.1 ± 0.71.
For “AAAAAAAAAAAAAAAAGTACATATGCTCAAGAGATG [XGTACX_site3783]”, the “gcPBM binding intensity (ln)” value was 11.5 ± 0.82.
In the case of “ACATAATAAAAATAAATTCATAAGTAAATAAATAAA [TGCATGCA_negctrl_site186]”, the “gcPBM binding intensity (ln)” value is reported as 9.88 ± 0.24.
For “TGTAGAGCGCAAAGTAGTACTACAAATTATGGAGGG [XGTACX_site3022]”, the “gcPBM binding intensity (ln)” value was 11.8 ± 1.
With “AGTATAAAATAAATGTGTACACAAGAAAATATGTTA [XGTACX_site8381]” the “gcPBM binding intensity (ln)” value was 11.8 ± 0.93.
For “AATGGAAATTTTTCTTGTACACATATATGACATGTT [XGTACX_site1691]”, the “gcPBM binding intensity (ln)” value was 11.3 ± 0.86.
In the case of “ATGTAGGTTAATTATTGTACGTAGGGGGTGTATATT [XGTACX_site3973]”, the “gcPBM binding intensity (ln)” value is reported as 11.8 ± 1.2.
In the case of “TTTTTGTATTCTACCTTAACAATCTTAAAGATTTTT [CACACA_negctrl_site1157]”, the “gcPBM binding intensity (ln)” value is reported as 9.97 ± 0.11.
With “AAAAAAAAAGGTACTACACACTATTCTCAATAGAAA [CACACA_site6193]” the “gcPBM binding intensity (ln)” value was 11.1 ± 0.86.
In the case of “ATTTGGCATAAACACACACACACACCCACCCACATA [CACACA_site8096]”, the “gcPBM binding intensity (ln)” value is reported as 10.6 ± 0.38.
“TGAATATAACAAATATGTACTTAAAATTGTTATATT [XGTACX_site5679]” was tested, and the “gcPBM binding intensity (ln)” value was 11.1 ± 0.76.
With “ATTCATAAAAAGAGGTGTACATTAATATAATATATA [XGTACX_site8283]” the “gcPBM binding intensity (ln)” value was 11.5 ± 0.95.
